Reference: PubChem BioAssay (NCATS)
Records with an inconclusive call do not appear. Activity calls are given as the source filed them. Calls follow the shape of the dose curve; as a rule, active = well fitted curve in the direction sought with a large enough effect; inconclusive = small, poorly fitted or top-dose-only effect, or another doubt; inactive = no such curve, though single readings can be large or run the other way.

These molecules were tested against Thioredoxin reductase 1, cytoplasmic (Rattus norvegicus) (UniProt O89049) (assay: qHTS Assay for Substrates of Mammalian Selenoprotein Thioredoxin Reductase 1 (TrxR1) (AID 488772;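 also: a drop in NADPH fluorescence below the no-compound background marks a TrxR1 substrate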)). Settings: purified TrxR1, NADPH consumption substrate assay; series mostly up to 57.1 µM.
Excerpt: The selenoprotein thioredoxin reductase (TrxR; EC 1.8.1.9) is a FAD containing homodimeric pyridine nucleotide-disulfide oxidoreductase with many cellular roles. Together with NADPH and its prime substrate thioredoxin (Trx), the enzyme forms the core of the Trx system. The mammalian Trx system exerts a wide spectrum of functions including redox regulation, antioxidant defense, regulation of transcription factors as well as support of cell growth and replication. Many of these functions involve the reduction of Trx, which may subsequently reduce a number of different substrates including ribonucleotide reductase, peroxiredoxins or NFkB. Mammalian TrxR itself also has a broad substrate specificity, reducing both protein and non-protein substrates, including low molecular weight compounds such as dehydroascorbate, lipoic acid, ubiquinone, and juglone. In addition, several drugs in clinical use for anticancer treatment are indeed known to target TrxR1.
This BioAssay is a validation of an NADPH fluorescence-based, dual-purpose qHTS rTrxR1 assay designed to find potential inhibitors and substrates of rTrxR1. For this particular BioAssay, actives are potential substrates. See related BioAssay for inhibitors data deposition.
Assay protocol: 2 uL of reagents (buffer in column 4 as negative control and 90 nM rTrxR1 in columns 1-3 and 5-48) were dispensed into Greiner black solid-bottom 1,536-well assay plates, followed by 1 uL of NADPH (400 uM final concentration) to each well. The plates were centrifuged at 1000 rpm for 15 seconds and subsequently incubated for 5 min at room temperature (~22 deg C) to allow for rTrxR1 reduction. Compounds (23 nL) were then transferred via Kalypsys pin tool equipped with 1536-pin array (10 nL slotted pins, V&P Scientific, San Diego, CA). In addition, a duplicate 2-fold serial dilution of the control compounds auranofin, a known gold-based TrxR1 inhibitor, and juglone (5-hydroxy-1,4-naphthoquinone), a natural TrxR1 substrate, were pin-transferred to columns 2 and 3, respectively. After incubation for 15 min at room temperature (~22 deg C), 1 uL of selenite (400 uM final concentration) were dispensed to each well. The plate was immediately transferred to a ViewLux high-throughput CCD imager (PerkinElmer), wherein kinetic measurements of NADPH fluorescence (Ex 340 nm, Em 450 nm) were acquired (8 minute kinetic read, see Table 1). Read 1 was utilized to assess the capacity of a compound to serve as an rTrxR1 substrate, i.e. a decrease in NADPH fluorescence compared to the no-compound background is an indication of a substrate behavior for that particular compound. For inhibitory activity of a compound, delta values, computed as the difference in fluorescence intensity between the first and last reads of an 8-minute time kinetic window, were used. All reagents were diluted in an assay buffer consisting of 50 mM Tris-HCl, pH 7.5, 2 mM EDTA, and 0.01% Tween-20.
Throughout the screen, reagent bottle and all liquid lines were made light-tight to minimize reagent degradation. All screening operations were performed on a fully integrated robotic system (Kalypsys, San Diego, CA) containing one RX-130 and two RX-90 anthropomorphic robotic arms (Staubli, Duncan, SC). Library plates were screened starting from the lowest and proceeding to the highest concentration, and a 'double-pinning' step of the highest concentration was required to access higher concentrations of compounds. Vehicle-only plates, with DMSO being pin-transferred to the columns 5-48, were inserted uniformly at the beginning and the end of each library in order to monitor and record any shifts in the background, which can be affected by reagent dispensers or loss in enzyme activity over time. Screening data were corrected, normalized, and concentration-effect relationships were derived by using publicly-available curve fitting algorithms developed in-house (http://ncgc.nih.gov/pub/openhts).

Sequence of Thioredoxin reductase 1, cytoplasmic (Rattus norvegicus) (O89049 whole entry, looked up): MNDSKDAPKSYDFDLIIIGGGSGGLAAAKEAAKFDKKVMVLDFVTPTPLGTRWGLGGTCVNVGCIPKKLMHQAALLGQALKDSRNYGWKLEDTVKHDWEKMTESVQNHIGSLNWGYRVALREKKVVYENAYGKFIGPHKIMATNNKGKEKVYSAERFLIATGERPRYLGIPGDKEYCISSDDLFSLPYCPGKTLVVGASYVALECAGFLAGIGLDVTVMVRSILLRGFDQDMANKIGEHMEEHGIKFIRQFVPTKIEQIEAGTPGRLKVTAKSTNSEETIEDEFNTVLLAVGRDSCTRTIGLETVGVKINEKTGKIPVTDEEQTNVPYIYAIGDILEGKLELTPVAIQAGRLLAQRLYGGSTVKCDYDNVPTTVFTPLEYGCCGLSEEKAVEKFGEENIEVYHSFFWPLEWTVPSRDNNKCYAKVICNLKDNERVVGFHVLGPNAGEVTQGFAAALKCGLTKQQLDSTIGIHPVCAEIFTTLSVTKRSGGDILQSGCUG

| Structure (SMILES) | outcome |
| --- | --- |
| CC1CC2C3CCC4=CC(=O)C=C[C@]4(C)[C@@]3(F)[C@@H](O)C[C@]2(C)[C@@]1(O)C(=O)CO (stereo partly specified) | inactive |
| N[C@@H](Cc1ccc(O)c(O)c1)C(=O)O | inactive |
| CCN1CCCC1CNC(=O)c1cc(S(N)(=O)=O)ccc1OC (stereo unspecified) | inactive |
| O=C(O)C1CCCN(CCC=C(c2ccccc2)c2ccccc2)C1 (stereo unspecified) | inactive |
| Cc1ccc(S(=O)(=O)N[C@@H](Cc2ccccc2)C(=O)CCl)cc1 | inactive |
| NC(=O)c1ccc2[nH]ccc2c1 | inactive |
| CCCCS(=N)(=O)CCC(N)C(=O)O (stereo unspecified) | inactive |
| CC(=O)[C@H]1CC[C@H]2[C@@H]3CCC4=CC(=O)CC[C@]4(C)[C@H]3CC[C@]12C | inactive |
| NC(=O)c1cccc(N)c1 | inactive |
| CC1=C(C(=O)O)N2C(=O)[C@@H](NC(=O)C(N)c3ccccc3)[C@H]2SC1 (stereo partly specified) | inactive |
| COc1cc2ncnc(Nc3cccc(Cl)c3)c2cc1OC | inactive |
| OCc1ccc(-c2nn(Cc3ccccc3)c3ccccc23)o1 | inactive |
| CC(C)NCC(O)c1ccc(NS(C)(=O)=O)cc1 (stereo unspecified) | inactive |
| COc1cc2nc(N3CCCN(C)CC3)nc(NC3CCN(Cc4ccccc4)CC3)c2cc1OC | inactive |
| CCN(CC)CC#CCOC(=O)C(O)(c1ccccc1)C1CCCCC1 (stereo unspecified) | inactive |
| CCN(CC)CCn1c(=O)c(Cc2ccc(OC)cc2)nc2ccccc21 | inactive |
